The supplement of paper PMC11417369
Over roughly 25,000 sequences, “ln(normalized median fluorescence intensity)” has its median near 9.3; the highest 2% begin near 10. This excerpt belongs to a sample that is enriched for the highest values.

Tested on: PF3D7_0420300 AP2 domain 1 (GST-tagged)
Assay: gcPBM binding intensity (ln(normalized median fluorescence intensity)); higher = stronger DNA binding
How it was run: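 GST-fused DNA-binding domains of P. falciparum, expressed in E. coli, were applied at about 25 μg on average for 1 h to an Agilent 4 × 180k array of primer-extended double-stranded 36-bp intergenic genomic probes and negative controls. Binding intensity is the highest Masliner-normalised natural-log median intensity across replicate spots of either probe orientation, measured with Alexa488 anti-GST antibody and a 488 nm scan.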

Sequence	gcPBM binding intensity (ln)
AAAAACTAACTGTATTGTACTCTCTTATAAATTCAC [XGTACX_site8967]	9.15
TGAAAAAAGAAAAATACACACATATAATATAATATA [CACACA_site2255]	9.7
CATACACAGAAACACACACACATATATACATATATA [CACACA_site1094]	10.1
TACTTACAGATAATAACACACAAGAAAAAAATAAAA [CACACA_site4716]	9.8
AAACCTACATAACATACACACGCATATATATAATTT [CACACA_site8923]	9.69
CAACAATTTCGTCATACACACATTCAGAATATAGAT [CACACA_site7166]	9.68
TTTTTATAACAGCTTAGTACATATAAGAATTCTTGC [XGTACX_site5890]	8.9
AATACATACAGACACACACACACATATATATATATA [CACACA_site3558]	10.1
AGTATACATATATATACACACATATATATATATATA [CACACA_site300]	9.42
CATGCAATATTAAACACACACTCATATAGCACAATA [CACACA_site6182]	9.73
ATTGGGTTCATCAGCACACACAACATCATGTAATAA [CACACA_site5093]	9.5
TGTTGTAAATTAAAGACATGCACGTGAGAAAATATA [TGCATGCA_site285]	9.51
CAAAGAGAAATAAACACACACAAAATAAAGAAAAAA [CACACA_site2245]	9.74
AAGCACAAAAAATACACACACAAAAAATAAAAAAAG [CACACA_site1840]	10.1
GCTAGTTTTTTTTGGCGTACAGTACCGGTTTACTTT [XGTACX_site2606]	9.42
AAAATTGTTATTTTATGTACTTATATTTATTTATTT [XGTACX_site3478]	9.53
ATAATATATAAACACACACACATATATAAATACATT [CACACA_site4466]	10.1
CATAAAATATAAAACACACACACATATATTTATATA [CACACA_site6247]	10
GTTACACCAACAAACACACACACACCCACCCACAAA [CACACA_site2427]	10.2
AAAGAATAATTAAATACACACATATTGCAGTAAAAA [CACACA_site7201]	9.69
AATAAATAAATATATACACACATATATATATAATAT [CACACA_site921]	9.6
TTTTTTTTTTATTTTGCACACTTCTAATTTAGTTCT [CACACA_site5828]	9.45
TATCTCATAGTATACACACACACACCCACCCATATA [CACACA_site1739]	10.4
TATAAAATGACTATATATAATATTAAAAAAAAAAAA [TGCATGCA_negctrl_site387]	9.11
